Data on four compounds can be found in PubChem BioAssay (EPA / NIEHS).

Results filed as inconclusive are left out. Calls of active or inactive are those of the source. Rule for the calls, unless noted: active = hit-call score of the fitted dose curve at least 0.9, where 1 is the maximum; inconclusive = response in the unintended direction; inactive = score below 0.9.

For assay [1], the target named is zebrafish Estrogen Receptor (ER1), esr1 (gene 259252) (UniProt P57717). In words: ATG_zfER1_XSP2: Attagene TRANS-FACTORIAL Multi-Species (XSP2) HepG2 Assay for zebrafish Estrogen Receptor (ER1) (AID 2283816). A digest of the protocol: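 HepG2 cells transiently transfected with a GAL4-UAS reporter and a chimeric zebrafish ER1-Gal4 construct, dosed 24 h. Reporter mRNA quantified by RT-PCR, labelling, HpaI digestion and capillary electrophoresis, relative to DMSO.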

Assay [2] addresses chicken Estrogen Receptor (ERa), ESR1 (gene 396099) (UniProt P06212). In words: ATG_chERa_XSP2: Attagene TRANS-FACTORIAL Multi-Species (XSP2) HepG2 Assay for chicken Estrogen Receptor (ERa) (AID 2283817).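 Note: actives raise reporter signal above DMSO so AC50 reflects ER activation.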 A digest of the protocol:
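HepG2 cells transiently transfected with multiplexed GAL4-UAS reporter units expressing chimeric chicken ERa-Gal4; 24 h compound exposure. Reporter mRNA measured by RT-PCR with 6-FAM labelling, HpaI digestion and capillary electrophoresis; gain-of-signal fitted versus DMSO.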

Assay [3] has as its system zebrafish Estrogen Receptor (ER2a), gene 317734. In words: ATG_zfER2a_XSP2: Attagene TRANS-FACTORIAL Multi-Species (XSP2) HepG2 Assay for zebrafish Estrogen Receptor (ER2a) (AID 2283818).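 Note: hits raise reporter mRNA so AC50 reflects activation of zebrafish ER2a.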 A digest of the protocol: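 HepG2 cells transiently transfected with GAL4-UAS reporter units and chimeric zebrafish ER2a-Gal4, exposed 24 h; medium contains 3 nM 6-alpha-fluorotestosterone and 1.5 nM norgestrel. Reporter mRNA quantified by RT-PCR, HpaI digestion, capillary electrophoresis; gain versus DMSO.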

Assay [4] relates to frog Estrogen Receptor (ER), gene 398734. In words: ATG_frER1_XSP2: Attagene TRANS-FACTORIAL Multi-Species (XSP2) HepG2 Assay for frog Estrogen Receptor (ER) (AID 2283821).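 Note: hits raise reporter mRNA above DMSO baseline so potency means agonist or activator.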 The essentials: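 HepG2, transient MRTU transfection, chimeric NR-GAL4/UAS reporters; 24 h compound exposure, 24-well. Readout: reporter mRNA via RT-PCR + capillary electrophoresis, fluorescence. Positive fit vs DMSO baseline.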

In assay [5] the test system is zebrafish Estrogen Receptor (ER2b), gene 317733. In words: ATG_zfER2b_XSP2: Attagene TRANS-FACTORIAL Multi-Species (XSP2) HepG2 Assay for zebrafish Estrogen Receptor (ER2b) (AID 2283823).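 Note: fitted upward as reporter gain over DMSO so potency reflects activation.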 The essentials: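 Cells used were HepG2, transiently transfected with chimeric nuclear receptor-Gal4 reporter units. After 24 h of chemical treatment, reporter transcripts were amplified by RT-PCR, labelled and sized by capillary electrophoresis, with induction analysed relative to DMSO.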

Assay [6] concerns frog Estrogen Receptor (ER2), gene 100174814. In words: ATG_frER2_XSP2: Attagene TRANS-FACTORIAL Multi-Species (XSP2) HepG2 Assay for frog Estrogen Receptor (ER2) (AID 2283828). A digest of the protocol: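 Human liver HepG2, transient MRTU transfection (TRANS format, exogenous NR–Gal4). 24 h cpd exposure. Total RNA → RT → PCR → FAM label → HpaI cut → CE. Positive direction vs DMSO.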

The target in assay [7] is Peroxisome proliferator-activated receptor gamma (Homo sapiens) (UniProt P37231). In words: ATG_hPPARg_XSP2: Attagene TRANS-FACTORIAL Multi-Species (XSP2) HepG2 Assay for human Peroxisome Proliferator-activated Receptor gamma (PPARg) (AID 2283829).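 Note: actives raise reporter mRNA above DMSO so AC50 reflects PPARg activation.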 A digest of the protocol: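 After transfecting HepG2 with GAL4-UAS reporter constructs, cells are dosed for 24 h; total RNA is reverse-transcribed, PCR-amplified, FAM-labeled, HpaI-digested and resolved by capillary electrophoresis. Activity is measured as mRNA induction relative to DMSO.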

Assay [8] has as its target mouse Peroxisome Proliferator-activated Receptor gamma (PPARg), Pparg (gene 19016) (UniProt P37238). In words: ATG_mPPARg_XSP2: Attagene TRANS-FACTORIAL Multi-Species (XSP2) HepG2 Assay for mouse Peroxisome Proliferator-activated Receptor gamma (PPARg) (AID 2283830).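 Note: hits are gains in reporter mRNA above DMSO so AC50 marks activation.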 A digest of the protocol:
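HepG2 cells transiently transfected with GAL4-UAS reporter units for chimeric NR-Gal4 proteins including mouse PPARg, exposed 24 h; medium contained 3 nM 6-alpha-fluorotestosterone and 1.5 nM norgestrel. Reporter mRNA quantified by RT-PCR, HpaI digestion and capillary electrophoresis, vs DMSO.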

Assay [9] addresses zebrafish Thyroid Hormone Receptor alpha (TRa), thraa (gene 30670) (UniProt Q98867). In words: ATG_zfTRa_XSP2: Attagene TRANS-FACTORIAL Multi-Species (XSP1) HepG2 Assay for zebrafish Thyroid Hormone Receptor alpha (TRa) (AID 2283832).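 Note: actives raise zebrafish TRa-Gal4 reporter transcript above DMSO baseline.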 The essentials:
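Chimeric receptor-Gal4 activity was assessed in transfected human liver HepG2 cells 24 h after dosing, using reporter transcript levels detected by RT-PCR and capillary electrophoresis. DMSO served as baseline.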

Assay [10] deals with zebrafish Peroxisome Proliferator-activated Receptor gamma (PPARg), gene 557037. In words: ATG_zfPPARg_XSP2: Attagene TRANS-FACTORIAL Multi-Species (XSP2) HepG2 Assay for zebrafish Peroxisome Proliferator-activated Receptor gamma (PPARg) (AID 2283833).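 Note: actives increase reporter signal over DMSO so AC50 reflects activation.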 The essentials: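 Multi-species TRANS format in HepG2, 24 h dosing; medium also contained 3 nM 6-alpha-fluorotestosterone and 1.5 nM norgestrel to stimulate androgen receptor. Zebrafish PPARg-GAL4 induced reporter mRNA was measured by RT-PCR/capillary electrophoresis.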

Assay [11] in a line: ATG_M_61_XSP2: Attagene TRANS-FACTORIAL Multi-Species (XSP2) HepG2 Assay for M61 Transcription Factor (Internal Marker) (AID 2283835; active = hit-call score of the fitted dose curve at least 0.9, where 1 is the maximum; inactive = score below 0.9;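 note: active means a rise in signal above the DMSO baseline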). The essentials: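 HepG2 cells transiently transfected with multiple GAL4-UAS reporter units; 3 nM 6-alpha-fluorotestosterone and 1.5 nM norgestrel present to stimulate androgen receptor. After 24 h compound exposure, reporter mRNA measured by RT-PCR and capillary electrophoresis fluorescence, gain-of-signal versus DMSO baseline.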

The target of assay [12] is zebrafish Thyroid Hormone Receptor beta (TRb), thrb (gene 30607) (UniProt Q9PVE4). In words: ATG_zfTRb_XSP2: Attagene TRANS-FACTORIAL Multi-Species (XSP1) HepG2 Assay for zebrafish Thyroid Hormone Receptor beta (TRb) (AID 2283836). A digest of the protocol: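 Fluorescence of labelled reporter cDNA fragments, separated by capillary electrophoresis, gives mRNA induction from exogenous NR-Gal4 chimeras in transiently transfected HepG2 cells after 24 h dosing; 3 nM 6-alpha-fluorotestosterone and 1.5 nM norgestrel included in the run.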

In assay [13] the test system is turtle Androgen Receptor (AR), gene 101947425. In words: ATG_trAR_XSP2: Attagene TRANS-FACTORIAL Multi-Species (XSP2) HepG2 Assay for turtle Androgen Receptor (AR) (AID 2283815).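 For AC50: potency for gain of reporter signal meaning activation above DMSO baseline.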 A digest of the protocol:
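HepG2 cells transiently transfected with GAL4-UAS reporter units for chimeric NR-Gal4 receptors; 24 h dosing in presence of 3 nM 6-alpha-fluorotestosterone and 1.5 nM norgestrel. Reporter mRNA by RT-PCR and capillary electrophoresis, gain of signal versus DMSO.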

Assay [14] has as its system chicken Androgen Receptor (AR), gene 422165. In words: ATG_chAR_XSP2: Attagene TRANS-FACTORIAL Multi-Species (XSP2) HepG2 Assay for chicken Androgen Receptor (AR) (AID 2283819).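 Note: hits raise reporter mRNA above DMSO so potency is for activation.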 A digest of the protocol:
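HepG2 cells transiently transfected with chicken AR–GAL4 chimeric reporter constructs, stimulated with 3 nM 6-alpha-fluorotestosterone plus 1.5 nM norgestrel, dosed 24 h. Reporter mRNA quantified by RT-PCR and capillary electrophoresis; gain of signal fitted versus DMSO.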

Assay [15] relates to frog Androgen Receptor (AR), gene 399456. In words: ATG_frAR_XSP2: Attagene TRANS-FACTORIAL Multi-Species (XSP2) HepG2 Assay for frog Androgen Receptor (AR) (AID 2283824).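 Note: actives raise reporter signal above DMSO so AC50 reflects agonist-like induction.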 The essentials: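 HepG2 cells transiently transfected with GAL4-UAS reporter units and frog (Xenopus laevis) AR-Gal4 chimera; reporter mRNA measured 24 h after dosing by RT-PCR and capillary electrophoresis. Gain of signal fitted relative to DMSO baseline.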

The target of assay [16] is Nuclear receptor subfamily 1 group I member 2 (Mus musculus) (UniProt O54915). In words: ATG_mPXR_XSP2: Attagene TRANS-FACTORIAL Multi-Species (XSP1) HepG2 Assay for mouse Pregnane X Receptor (PXR) (AID 2283831). A digest of the protocol:
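Reporter transcripts were quantified by RT-PCR, FAM primer extension, HpaI digestion and capillary electrophoresis after 24 h of chemical exposure in transiently transfected HepG2 cells carrying chimeric receptor-GAL4 constructs; DMSO served as baseline.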

The test system of assay [17] is turtle Thyroid Hormone Receptor, alpha (TRa), gene 101949057. In words: ATG_trTRa_XSP2: Attagene TRANS-FACTORIAL Multi-Species (XSP1) HepG2 Assay for turtle Thyroid Hormone Receptor, alpha (TRa) (AID 2283834).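 Note: hits raise reporter mRNA over the DMSO baseline so AC50 marks activators.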 The essentials: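 Transfection of HepG2 with multiple reporter transcription units, then chemical dosing for 24 h. Total RNA was reverse-transcribed, reporter sequences PCR-amplified and FAM-labelled, then sized by capillary electrophoresis. DMSO served as baseline.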

Assay [18] in a line: ATG_M_32_XSP2: Attagene TRANS-FACTORIAL Multi-Species (XSP2) HepG2 Assay for M19 Transcription Factor (Internal Marker) (AID 2283826). The essentials:
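Transfected HepG2 (multiplexed GAL4-UAS reporters), 24 h chemical exposure, 3 nM 6-alpha-fluorotestosterone + 1.5 nM norgestrel added. RNA → oligo(dT) RT → PCR → 6-FAM primer extension → HpaI cut → CE. Fitted upward vs DMSO.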

Chain of zebrafish Thyroid Hormone Receptor alpha (TRa), thraa (gene 30670) (Q98867 whole entry, looked up, the tested form may be a part): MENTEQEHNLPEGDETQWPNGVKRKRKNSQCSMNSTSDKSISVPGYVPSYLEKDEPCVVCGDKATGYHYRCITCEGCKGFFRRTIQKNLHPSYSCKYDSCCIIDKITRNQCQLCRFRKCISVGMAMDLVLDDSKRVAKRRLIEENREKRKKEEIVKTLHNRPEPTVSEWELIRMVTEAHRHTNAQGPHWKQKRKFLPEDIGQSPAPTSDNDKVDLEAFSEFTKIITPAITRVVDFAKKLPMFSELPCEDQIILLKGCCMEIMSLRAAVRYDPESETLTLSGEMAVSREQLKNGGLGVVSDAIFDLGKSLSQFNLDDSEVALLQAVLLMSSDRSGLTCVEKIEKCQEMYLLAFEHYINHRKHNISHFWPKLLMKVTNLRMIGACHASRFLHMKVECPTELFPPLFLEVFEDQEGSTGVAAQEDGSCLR
Chain of chicken Estrogen Receptor (ERa), ESR1 (gene 396099) (P06212 whole entry, looked up, the tested form may be a part): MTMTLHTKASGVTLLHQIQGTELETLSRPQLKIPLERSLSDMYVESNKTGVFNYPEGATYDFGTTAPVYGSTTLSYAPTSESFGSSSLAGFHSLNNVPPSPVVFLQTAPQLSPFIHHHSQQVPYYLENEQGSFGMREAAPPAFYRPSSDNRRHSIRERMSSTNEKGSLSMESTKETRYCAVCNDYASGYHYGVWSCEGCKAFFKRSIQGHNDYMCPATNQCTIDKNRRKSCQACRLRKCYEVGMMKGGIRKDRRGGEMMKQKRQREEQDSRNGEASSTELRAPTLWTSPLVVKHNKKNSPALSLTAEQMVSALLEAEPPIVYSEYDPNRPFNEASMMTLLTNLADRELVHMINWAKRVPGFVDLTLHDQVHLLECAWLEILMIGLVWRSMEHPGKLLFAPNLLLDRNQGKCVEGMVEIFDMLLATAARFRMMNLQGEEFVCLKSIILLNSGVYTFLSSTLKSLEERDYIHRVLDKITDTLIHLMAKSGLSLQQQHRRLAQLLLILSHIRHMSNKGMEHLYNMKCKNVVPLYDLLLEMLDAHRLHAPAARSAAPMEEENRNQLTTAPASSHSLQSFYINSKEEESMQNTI
Chain of Nuclear receptor subfamily 1 group I member 2 (Mus musculus) (O54915 whole entry, looked up, the tested form may be a part): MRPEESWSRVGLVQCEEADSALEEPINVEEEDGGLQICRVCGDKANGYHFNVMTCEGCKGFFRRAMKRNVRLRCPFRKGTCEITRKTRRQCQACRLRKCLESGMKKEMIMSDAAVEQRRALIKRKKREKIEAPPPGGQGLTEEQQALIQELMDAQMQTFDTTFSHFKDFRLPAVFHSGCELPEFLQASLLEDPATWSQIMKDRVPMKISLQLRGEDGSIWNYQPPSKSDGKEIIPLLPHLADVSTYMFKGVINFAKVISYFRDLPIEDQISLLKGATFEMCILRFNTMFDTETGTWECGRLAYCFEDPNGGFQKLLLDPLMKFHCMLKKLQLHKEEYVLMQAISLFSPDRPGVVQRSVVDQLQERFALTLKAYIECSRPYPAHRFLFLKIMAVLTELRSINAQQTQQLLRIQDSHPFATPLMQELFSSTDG
Chain of zebrafish Thyroid Hormone Receptor beta (TRb), thrb (gene 30607) (Q9PVE4 whole entry, looked up, the tested form may be a part): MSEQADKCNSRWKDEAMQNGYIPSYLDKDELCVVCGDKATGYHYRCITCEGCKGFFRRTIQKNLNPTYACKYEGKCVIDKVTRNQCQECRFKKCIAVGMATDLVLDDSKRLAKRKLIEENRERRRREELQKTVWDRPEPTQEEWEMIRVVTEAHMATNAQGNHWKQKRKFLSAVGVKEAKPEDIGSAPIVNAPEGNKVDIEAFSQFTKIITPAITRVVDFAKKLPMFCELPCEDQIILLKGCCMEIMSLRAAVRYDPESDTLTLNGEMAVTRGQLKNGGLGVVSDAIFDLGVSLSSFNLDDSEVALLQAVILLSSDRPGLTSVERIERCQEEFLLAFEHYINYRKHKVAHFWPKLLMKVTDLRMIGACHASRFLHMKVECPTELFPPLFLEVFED
Chain of Peroxisome proliferator-activated receptor gamma (Homo sapiens) (P37231 whole entry, looked up, the tested form may be a part): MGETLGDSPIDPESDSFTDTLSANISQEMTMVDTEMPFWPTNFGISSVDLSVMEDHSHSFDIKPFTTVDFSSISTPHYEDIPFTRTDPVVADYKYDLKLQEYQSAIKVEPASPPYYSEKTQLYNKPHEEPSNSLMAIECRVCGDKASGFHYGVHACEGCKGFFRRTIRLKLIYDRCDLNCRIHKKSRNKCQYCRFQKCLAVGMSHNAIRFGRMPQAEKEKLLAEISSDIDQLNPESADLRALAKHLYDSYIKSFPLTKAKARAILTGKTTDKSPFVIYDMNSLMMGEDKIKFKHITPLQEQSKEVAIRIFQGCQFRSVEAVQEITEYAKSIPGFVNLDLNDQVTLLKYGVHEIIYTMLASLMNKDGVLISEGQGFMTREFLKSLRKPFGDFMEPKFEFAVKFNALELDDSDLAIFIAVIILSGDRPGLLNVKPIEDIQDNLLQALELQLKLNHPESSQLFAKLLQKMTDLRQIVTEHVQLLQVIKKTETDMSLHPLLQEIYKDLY
Chain of mouse Peroxisome Proliferator-activated Receptor gamma (PPARg), Pparg (gene 19016) (P37238 whole entry, looked up, the tested form may be a part): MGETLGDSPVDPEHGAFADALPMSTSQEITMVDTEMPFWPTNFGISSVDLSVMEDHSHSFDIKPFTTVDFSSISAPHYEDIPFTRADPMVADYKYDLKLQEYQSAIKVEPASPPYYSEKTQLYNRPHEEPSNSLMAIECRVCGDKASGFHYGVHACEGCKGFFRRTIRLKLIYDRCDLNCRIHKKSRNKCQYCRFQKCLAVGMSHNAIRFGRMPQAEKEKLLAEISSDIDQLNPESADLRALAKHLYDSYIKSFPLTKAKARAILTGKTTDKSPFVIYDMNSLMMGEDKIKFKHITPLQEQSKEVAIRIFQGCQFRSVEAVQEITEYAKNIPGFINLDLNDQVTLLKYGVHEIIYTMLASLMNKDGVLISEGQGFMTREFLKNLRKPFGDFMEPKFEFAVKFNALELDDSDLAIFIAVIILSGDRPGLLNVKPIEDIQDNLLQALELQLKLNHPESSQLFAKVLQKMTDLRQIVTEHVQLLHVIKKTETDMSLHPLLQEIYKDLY
Chain of zebrafish Estrogen Receptor (ER1), esr1 (gene 259252) (P57717 whole entry, looked up, the tested form may be a part): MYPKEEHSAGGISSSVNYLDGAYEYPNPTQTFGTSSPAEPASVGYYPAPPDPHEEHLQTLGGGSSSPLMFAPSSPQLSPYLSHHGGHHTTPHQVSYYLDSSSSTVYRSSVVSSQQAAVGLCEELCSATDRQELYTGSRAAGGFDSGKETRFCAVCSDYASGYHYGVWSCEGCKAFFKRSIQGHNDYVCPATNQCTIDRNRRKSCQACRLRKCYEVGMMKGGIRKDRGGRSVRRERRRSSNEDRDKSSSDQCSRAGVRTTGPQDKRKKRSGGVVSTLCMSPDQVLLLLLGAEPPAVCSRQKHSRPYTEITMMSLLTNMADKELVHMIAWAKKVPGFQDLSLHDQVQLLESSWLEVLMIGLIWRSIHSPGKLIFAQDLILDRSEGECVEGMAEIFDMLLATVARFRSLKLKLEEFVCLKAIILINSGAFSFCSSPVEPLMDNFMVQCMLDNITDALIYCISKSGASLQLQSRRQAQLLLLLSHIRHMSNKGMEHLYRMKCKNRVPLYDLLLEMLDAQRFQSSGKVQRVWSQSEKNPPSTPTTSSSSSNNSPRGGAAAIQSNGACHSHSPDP

`CCCN(CCC)c1c([N+](=O)[O-])cc(S(N)(=O)=O)cc1[N+](=O)[O-]`: the compound was classed as inactive in assay [1], in [2], in assay [3], in [4], in [7] and in assay [8]. Moreover, the compound was called inactive in assay [10], in assay [11] and in assay [12]. Besides, the AC50 in assay [5] was 40.4 µM (active); in assay [6], 22.4 µM (active); in assay [9] it was 51.1 µM (active).
Regarding `COP(=S)(OC)Oc1nc(Cl)c(Cl)cc1Cl`, the concentration at half-maximal activity (AC50) was 17.5 µM (active) in assay [13]; 35.3 µM (active) in assay [2]; 22.9 µM (active) in [14]; 43 µM (active) in [4]; 87.2 µM (active) in assay [5]; 29.7 µM (active) in [15]. Also, the half-maximal activity concentration (AC50) in [7] is 4.74 µM (active); in assay [8], 6.11 µM (active). Moreover, the compound was called inactive in assay [3], in assay [6], in assay [16], in [9], in assay [17] and in [11]. Besides, in assay [12], the compound was called inactive.
Regarding `CC(C)(C)c1ccc(CSc2cnn(C(C)(C)C)c(=O)c2Cl)cc1`, the outcome in assay [13], in assay [1], in assay [2], in assay [3], in assay [14] and in [4] was inactive. For the same compound, the compound was classed as inactive in assay [5], in assay [15], in assay [18], in assay [6], in assay [9] and in assay [10]. The compound was classed as inactive in [11] and in assay [12]. In addition, the half-maximal activity concentration (AC50) in [7] was 1.3 µM (active); in [8], 2.2 µM (active); in [16], 0.834 µM (active); in [17], 0.0534 µM (active).
With `CCCCC(CC)COC(=O)c1ccccc1C(=O)OCC(CC)CCCC` (centres undefined), the outcome in assay [4], in assay [9], in assay [17], in assay [11] and in [12] was inactive. The AC50 in assay [5] is 8.7 µM (active); in assay [7], 34.5 µM (active); in assay [8], 9.14 µM (active); in assay [16], 0.342 µM (active).
